Laboratory results taken from publication PMC5700166.

Legend:
Assay in all cases: protein-binding microarray (PBM); PBM: ~300 nM protein, 6 mM HEPES pH 7.8, 80 mM KCl, 0.5 mM EDTA, 0.5 mM EGTA, 6% glycerol, 35 ng/ul poly-dIdC, 1% milk, 1 h, room temperature; Ap Aiptasia and Nv Nematostella (sea anemones) / Co Capsaspora / Aq Amphimedon (sponge) / Dm Drosophila / Hu human; RHD is the Rel homology domain; high values mean tight binding
Settings in all cases: dsDNA, one strand shown
[1] = target: T1, GST-Ap-NF-kB RHD (Exaiptasia pallida (Aiptasia), UniProt A0A913YAJ5 2-422)
T1 sequence: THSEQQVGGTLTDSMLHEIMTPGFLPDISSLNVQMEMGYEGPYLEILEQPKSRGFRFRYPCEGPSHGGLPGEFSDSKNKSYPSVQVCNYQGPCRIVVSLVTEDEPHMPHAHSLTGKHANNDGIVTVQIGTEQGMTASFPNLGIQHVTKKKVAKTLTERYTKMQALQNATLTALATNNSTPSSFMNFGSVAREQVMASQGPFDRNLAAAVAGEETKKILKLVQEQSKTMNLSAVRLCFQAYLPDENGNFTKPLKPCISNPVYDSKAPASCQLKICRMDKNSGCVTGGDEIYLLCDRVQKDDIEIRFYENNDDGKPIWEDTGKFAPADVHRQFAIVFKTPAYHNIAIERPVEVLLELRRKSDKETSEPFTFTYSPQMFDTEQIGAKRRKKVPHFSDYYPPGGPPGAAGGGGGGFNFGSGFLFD

[2] = target: T2, GST-Nv-NF-kB (Cys allele) (Nematostella vectensis, UniProt E5G601 2-411)
T2 sequence: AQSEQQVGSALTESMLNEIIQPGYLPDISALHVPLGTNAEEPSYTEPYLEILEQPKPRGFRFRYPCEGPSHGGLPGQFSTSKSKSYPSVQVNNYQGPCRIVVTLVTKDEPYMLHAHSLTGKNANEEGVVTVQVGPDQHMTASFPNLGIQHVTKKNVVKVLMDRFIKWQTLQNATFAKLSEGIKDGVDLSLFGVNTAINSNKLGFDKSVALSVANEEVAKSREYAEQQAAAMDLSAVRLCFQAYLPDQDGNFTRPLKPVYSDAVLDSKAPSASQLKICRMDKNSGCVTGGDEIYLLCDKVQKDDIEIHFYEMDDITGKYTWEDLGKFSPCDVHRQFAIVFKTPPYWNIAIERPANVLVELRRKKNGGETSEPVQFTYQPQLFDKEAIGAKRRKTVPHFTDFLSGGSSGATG

[3] = target: T3, GST-Co-NF-kB (Capsaspora owczarzaki, UniProt F1ARL5 200-546)
T3 sequence: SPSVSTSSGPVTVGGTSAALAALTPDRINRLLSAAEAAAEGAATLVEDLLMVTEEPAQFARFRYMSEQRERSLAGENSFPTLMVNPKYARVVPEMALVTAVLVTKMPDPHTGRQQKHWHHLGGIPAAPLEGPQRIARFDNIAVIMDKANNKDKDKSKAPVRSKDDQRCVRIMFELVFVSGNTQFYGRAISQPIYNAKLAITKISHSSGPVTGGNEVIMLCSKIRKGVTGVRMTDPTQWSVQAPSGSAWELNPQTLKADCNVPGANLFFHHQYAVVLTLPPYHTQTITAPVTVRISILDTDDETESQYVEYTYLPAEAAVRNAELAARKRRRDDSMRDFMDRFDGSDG

[4] = target: T4, GST-Dm-Relish (Drosophila melanogaster, UniProt Q94527 99-473)
T4 sequence: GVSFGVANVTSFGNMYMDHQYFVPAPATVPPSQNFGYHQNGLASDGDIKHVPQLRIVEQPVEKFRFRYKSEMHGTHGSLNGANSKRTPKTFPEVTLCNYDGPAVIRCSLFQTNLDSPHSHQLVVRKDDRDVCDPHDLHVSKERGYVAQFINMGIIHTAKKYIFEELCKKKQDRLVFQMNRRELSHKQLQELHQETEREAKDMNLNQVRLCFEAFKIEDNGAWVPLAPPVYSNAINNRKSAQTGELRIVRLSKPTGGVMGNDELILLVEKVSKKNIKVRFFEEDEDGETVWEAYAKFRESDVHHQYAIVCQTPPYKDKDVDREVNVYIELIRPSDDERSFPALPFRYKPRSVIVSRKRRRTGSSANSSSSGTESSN

[5] = target: T5, GST-Aq-NF-kB (Amphimedon queenslandica, UniProt A9Y5G7 2-389)
T5 sequence: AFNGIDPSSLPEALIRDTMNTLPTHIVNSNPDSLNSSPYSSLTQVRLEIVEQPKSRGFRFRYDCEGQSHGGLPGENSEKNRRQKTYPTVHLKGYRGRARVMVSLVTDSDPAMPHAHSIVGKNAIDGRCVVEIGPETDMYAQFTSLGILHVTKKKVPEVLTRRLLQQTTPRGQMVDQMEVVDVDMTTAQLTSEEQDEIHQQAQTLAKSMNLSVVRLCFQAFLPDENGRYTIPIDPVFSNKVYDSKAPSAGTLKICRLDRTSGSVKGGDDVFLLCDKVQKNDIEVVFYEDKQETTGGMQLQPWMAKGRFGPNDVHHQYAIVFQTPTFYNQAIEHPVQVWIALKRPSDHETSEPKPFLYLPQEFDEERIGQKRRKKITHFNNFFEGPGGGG

CCGATTAACATCAGGGGCGCCCCTGATGTTAATCGGGTCTTGATTCGCTTGACGCTGCTG
binding signal [1]: 7.03 z-score
binding signal [2]: 5.37 z-score
binding signal [3]: 3 z-score
binding signal [4]: 6.07 z-score
binding signal [5]: 8.59 z-score

CCGATTAACATCAGGGAATTGTATGATGTTAATCGGGTCTTGATTCGCTTGACGCTGCTG
binding signal [1]: 2.85 z-score
binding signal [2]: 4.78 z-score
binding signal [3]: 3.1 z-score
binding signal [4]: 1.21 z-score
binding signal [5]: 4.7 z-score

CCGATTAACATCACGGGAAACCCTGATGTTAATCGGGTCTTGATTCGCTTGACGCTGCTG
binding signal [1]: 4.31 z-score
binding signal [2]: 4.16 z-score
binding signal [3]: 3.68 z-score
binding signal [4]: 7.56 z-score
binding signal [5]: 5.65 z-score

CCGATTAACATCAAGGGATTTTCTGATGTTAATCGGGTCTTGATTCGCTTGACGCTGCTG
binding signal [1]: 5.78 z-score
binding signal [2]: 6.63 z-score
binding signal [3]: 1.57 z-score
binding signal [4]: 6.57 z-score
binding signal [5]: 6.65 z-score

CCGATTAACATCAGGCTATCCCCTGATGTTAATCGGGTCTTGATTCGCTTGACGCTGCTG
binding signal [1]: 4.44 z-score
binding signal [2]: 3.67 z-score
binding signal [3]: 2.18 z-score
binding signal [4]: 3.3 z-score
binding signal [5]: 4.81 z-score

CCGATTAACATCAAAGTGTCCCCTGATGTTAATCGGGTCTTGATTCGCTTGACGCTGCTG
binding signal [1]: 5.38 z-score
binding signal [2]: 4.57 z-score
binding signal [3]: 5.15 z-score
binding signal [4]: 1.98 z-score
binding signal [5]: 4.15 z-score

CCGATTAACATCAGGGGCGGGAATGATGTTAATCGGGTCTTGATTCGCTTGACGCTGCTG
binding signal [1]: 2.87 z-score
binding signal [2]: 3.85 z-score
binding signal [3]: 3.85 z-score
binding signal [4]: 2.49 z-score
binding signal [5]: 4.18 z-score

CCGATTAACATCAGGGGAATGACTGATGTTAATCGGGTCTTGATTCGCTTGACGCTGCTG
binding signal [1]: 5.81 z-score
binding signal [2]: 6.43 z-score
binding signal [3]: 3.9 z-score
binding signal [4]: 5.22 z-score
binding signal [5]: 5.09 z-score
